In article PMC7862700, “An all-to-all approach to the identification of sequence-specific readers for epigenetic DNA modifications on cytosine” one finds binding signal data, which are given here for 1 sequence.

Common to all, as to experiment: DAPPL (digital affinity profiling via proximity ligation, sequencing); 10 mM Tris-HCl pH 7.5, 50 mM NaCl, 1 mM DTT, 4% glycerol, room temperature, 30 min; GST-TFs on glutathione beads, 16-mer random dsDNA library, 0.1% formaldehyde crosslink after washing; high values mean tight binding
The target of assay [1] is T1, FLI1 (Homo sapiens, UniProt Q01543 1-452).
T1 sequence: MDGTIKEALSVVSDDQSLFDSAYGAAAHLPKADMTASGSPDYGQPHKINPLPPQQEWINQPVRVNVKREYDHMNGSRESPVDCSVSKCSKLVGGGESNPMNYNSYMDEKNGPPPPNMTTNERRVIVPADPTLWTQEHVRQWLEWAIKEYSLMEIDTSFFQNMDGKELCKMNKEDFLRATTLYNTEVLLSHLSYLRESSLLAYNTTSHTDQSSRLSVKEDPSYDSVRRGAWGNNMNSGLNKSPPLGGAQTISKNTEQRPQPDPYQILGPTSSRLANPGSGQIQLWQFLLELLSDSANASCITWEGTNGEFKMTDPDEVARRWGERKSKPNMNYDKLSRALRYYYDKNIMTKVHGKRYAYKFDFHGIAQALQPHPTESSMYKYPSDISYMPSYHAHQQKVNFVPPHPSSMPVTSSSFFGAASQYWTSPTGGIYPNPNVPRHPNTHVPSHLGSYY
Conditions: protein: recombinant; tags: N-terminal GST; dsDNA, one strand shown. The essentials: (§1)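 After expression in yeast as GST fusions, human transcription factors were bound to glutathione beads, DNA-barcoded and mixed with a tag-only sample. The pools were incubated with 200 nmole of a 16-mer random double-stranded DNA library in Tris/NaCl/DTT/glycerol buffer (30 min, room temperature), washed and crosslinked with 0.1% formaldehyde. Proximity ligation with BsaI/T4 ligase ran for 1 h at 37 °C, before PCR amplification and sequencing on an Illumina NextSeq500. Binding signal is a hexamer's read frequency for a factor divided by its frequency for the tag-only sample.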

The target in assay [2] is T2, ELK1 (Homo sapiens, UniProt P19419 1-428).
T2 sequence: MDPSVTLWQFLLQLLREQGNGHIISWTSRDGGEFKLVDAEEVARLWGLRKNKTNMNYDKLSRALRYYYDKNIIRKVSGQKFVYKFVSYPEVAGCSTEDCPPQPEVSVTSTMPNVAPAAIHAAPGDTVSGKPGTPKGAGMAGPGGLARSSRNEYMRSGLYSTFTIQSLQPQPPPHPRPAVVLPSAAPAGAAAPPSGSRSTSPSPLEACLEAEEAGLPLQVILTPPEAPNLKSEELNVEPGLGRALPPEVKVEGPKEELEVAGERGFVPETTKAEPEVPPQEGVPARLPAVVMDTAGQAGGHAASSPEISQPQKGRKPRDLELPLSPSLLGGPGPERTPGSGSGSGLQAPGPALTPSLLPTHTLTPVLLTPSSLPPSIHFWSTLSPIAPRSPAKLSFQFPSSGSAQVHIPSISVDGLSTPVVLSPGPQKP
Conditions: protein: recombinant; tags: N-terminal GST; dsDNA, one strand shown. The essentials: as §1

The target of assay [3] is T3, GABPA (Homo sapiens, UniProt Q06546 1-454).
T3 sequence: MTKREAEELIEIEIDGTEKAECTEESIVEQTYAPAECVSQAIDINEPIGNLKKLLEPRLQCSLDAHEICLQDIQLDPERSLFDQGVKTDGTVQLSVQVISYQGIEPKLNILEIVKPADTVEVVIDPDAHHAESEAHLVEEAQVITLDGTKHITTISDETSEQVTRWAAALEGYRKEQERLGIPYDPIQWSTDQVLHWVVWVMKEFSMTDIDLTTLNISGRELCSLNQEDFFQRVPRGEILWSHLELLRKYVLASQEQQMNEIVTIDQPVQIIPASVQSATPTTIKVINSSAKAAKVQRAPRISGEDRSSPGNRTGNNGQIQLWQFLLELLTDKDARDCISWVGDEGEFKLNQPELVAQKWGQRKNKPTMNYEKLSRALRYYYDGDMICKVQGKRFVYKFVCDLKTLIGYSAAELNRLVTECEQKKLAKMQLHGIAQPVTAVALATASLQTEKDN
Conditions: protein: recombinant; tags: N-terminal GST; dsDNA, one strand shown. A digest of the protocol:
as §1

Assay [4] deals with T4, ERG (Homo sapiens, UniProt P11308 1-479).
T4 sequence: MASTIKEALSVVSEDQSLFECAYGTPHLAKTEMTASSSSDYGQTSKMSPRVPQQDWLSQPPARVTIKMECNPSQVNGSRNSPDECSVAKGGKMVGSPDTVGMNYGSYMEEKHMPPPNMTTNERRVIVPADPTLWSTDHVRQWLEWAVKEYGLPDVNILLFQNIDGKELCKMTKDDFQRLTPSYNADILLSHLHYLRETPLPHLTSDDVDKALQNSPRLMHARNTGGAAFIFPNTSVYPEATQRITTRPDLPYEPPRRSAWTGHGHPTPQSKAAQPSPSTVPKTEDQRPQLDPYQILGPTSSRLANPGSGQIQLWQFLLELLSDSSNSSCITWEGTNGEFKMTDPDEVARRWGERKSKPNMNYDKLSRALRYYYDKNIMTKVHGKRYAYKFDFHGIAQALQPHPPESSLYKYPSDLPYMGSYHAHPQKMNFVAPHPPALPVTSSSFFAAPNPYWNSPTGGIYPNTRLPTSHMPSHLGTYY
Conditions: protein: recombinant; tags: N-terminal GST; dsDNA, one strand shown. The essentials:
as §1

For assay [5], the target named is ELF1 (Homo sapiens, UniProt P32519 1-619). Conditions: protein: recombinant; tags: N-terminal GST; dsDNA, one strand shown. The essentials:
as §1

Assay [6] deals with T5, EHF (Homo sapiens, UniProt Q9NZC4 1-300).
T5 sequence: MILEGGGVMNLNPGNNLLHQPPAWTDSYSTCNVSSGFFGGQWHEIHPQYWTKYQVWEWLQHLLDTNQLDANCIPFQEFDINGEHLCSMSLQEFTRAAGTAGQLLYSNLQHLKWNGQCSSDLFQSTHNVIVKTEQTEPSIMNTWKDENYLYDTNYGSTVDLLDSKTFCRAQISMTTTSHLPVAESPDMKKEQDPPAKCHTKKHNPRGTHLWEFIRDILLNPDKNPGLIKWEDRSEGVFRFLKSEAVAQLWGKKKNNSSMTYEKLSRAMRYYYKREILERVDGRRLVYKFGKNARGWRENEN
Conditions: protein: recombinant; tags: N-terminal GST; dsDNA, one strand shown. The essentials:
as §1

The target in assay [7] is SPI1 (Homo sapiens, UniProt P17947 1-270). Conditions: protein: recombinant; tags: N-terminal GST; dsDNA, one strand shown. The essentials: as §1
The target of assay [8] is SPIB (Homo sapiens, UniProt Q01892 1-262). Conditions: protein: recombinant; tags: N-terminal GST; dsDNA, one strand shown. The essentials: as §1
Sequence of SPIB (Q01892 whole entry): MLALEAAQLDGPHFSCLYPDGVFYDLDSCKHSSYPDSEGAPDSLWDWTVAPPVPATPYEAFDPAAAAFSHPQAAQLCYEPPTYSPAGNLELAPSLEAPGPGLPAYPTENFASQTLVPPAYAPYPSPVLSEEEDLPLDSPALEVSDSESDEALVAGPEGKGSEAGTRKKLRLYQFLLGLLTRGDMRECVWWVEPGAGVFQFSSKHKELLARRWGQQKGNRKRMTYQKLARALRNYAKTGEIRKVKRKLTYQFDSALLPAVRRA
Assay [9] concerns the target T6, ELK3 (Homo sapiens, UniProt P41970 1-407).
T6 sequence: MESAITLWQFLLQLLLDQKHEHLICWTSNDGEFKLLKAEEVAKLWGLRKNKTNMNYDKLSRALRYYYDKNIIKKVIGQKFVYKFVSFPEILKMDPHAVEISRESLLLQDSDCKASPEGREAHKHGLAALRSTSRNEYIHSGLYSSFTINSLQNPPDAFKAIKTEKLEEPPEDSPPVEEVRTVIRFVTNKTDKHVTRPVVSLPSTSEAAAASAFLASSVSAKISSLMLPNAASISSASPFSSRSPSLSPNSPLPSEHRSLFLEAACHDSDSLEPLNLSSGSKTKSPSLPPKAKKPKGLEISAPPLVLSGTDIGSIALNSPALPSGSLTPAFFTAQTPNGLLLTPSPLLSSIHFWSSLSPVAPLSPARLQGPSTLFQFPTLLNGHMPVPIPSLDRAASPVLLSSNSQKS
Conditions: protein: recombinant; tags: N-terminal GST; dsDNA, one strand shown. The essentials:
as §1

Assay [10] concerns the target T7, FEV (Homo sapiens, UniProt Q99581 1-238).
T7 sequence: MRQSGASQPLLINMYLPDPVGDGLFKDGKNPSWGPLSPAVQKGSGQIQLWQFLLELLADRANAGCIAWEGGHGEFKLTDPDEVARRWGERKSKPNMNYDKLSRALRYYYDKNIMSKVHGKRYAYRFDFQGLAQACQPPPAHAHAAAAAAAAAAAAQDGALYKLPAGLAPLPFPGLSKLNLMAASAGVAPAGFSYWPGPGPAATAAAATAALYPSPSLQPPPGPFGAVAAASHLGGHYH
Conditions: protein: recombinant; tags: N-terminal GST; dsDNA, one strand shown. The essentials: as §1

Assay [11] addresses ETV5 (Homo sapiens, UniProt P41161 1-510). Conditions: protein: recombinant; tags: N-terminal GST; dsDNA, one strand shown. The essentials:
as §1

For assay [12], the target named is HSF1 (Homo sapiens, UniProt Q00613 1-529). Conditions: protein: recombinant; tags: N-terminal GST; chain copies: 3; dsDNA, one strand shown. The essentials: as §1
Sequence of HSF1 (Q00613 whole entry): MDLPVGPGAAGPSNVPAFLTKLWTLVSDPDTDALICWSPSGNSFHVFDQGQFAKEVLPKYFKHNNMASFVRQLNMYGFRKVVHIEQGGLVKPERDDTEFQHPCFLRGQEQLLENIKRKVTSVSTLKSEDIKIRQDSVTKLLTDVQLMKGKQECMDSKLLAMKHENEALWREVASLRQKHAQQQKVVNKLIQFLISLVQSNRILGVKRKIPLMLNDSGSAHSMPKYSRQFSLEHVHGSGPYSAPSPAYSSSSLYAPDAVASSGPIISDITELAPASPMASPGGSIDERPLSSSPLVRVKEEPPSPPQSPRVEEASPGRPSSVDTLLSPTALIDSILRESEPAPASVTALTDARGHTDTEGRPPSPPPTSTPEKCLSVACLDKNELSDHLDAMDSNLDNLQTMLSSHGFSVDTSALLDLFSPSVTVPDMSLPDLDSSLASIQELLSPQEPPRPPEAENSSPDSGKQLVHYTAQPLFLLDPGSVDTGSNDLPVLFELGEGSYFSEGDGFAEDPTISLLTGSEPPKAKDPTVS
The target in assay [13] is T8, SPIC (Homo sapiens, UniProt Q8N5J4 1-248).
T8 sequence: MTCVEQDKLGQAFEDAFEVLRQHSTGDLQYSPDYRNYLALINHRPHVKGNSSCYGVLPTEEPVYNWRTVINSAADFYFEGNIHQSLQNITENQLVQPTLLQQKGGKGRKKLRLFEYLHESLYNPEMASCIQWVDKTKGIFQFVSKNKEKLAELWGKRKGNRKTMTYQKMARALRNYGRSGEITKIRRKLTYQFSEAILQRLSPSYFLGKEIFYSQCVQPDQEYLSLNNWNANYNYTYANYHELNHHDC
Conditions: protein: recombinant; tags: N-terminal GST; dsDNA, one strand shown. The essentials:
as §1

In assay [14] the target is ELF4 (Homo sapiens, UniProt Q99607 1-663). Conditions: protein: recombinant; tags: N-terminal GST; dsDNA, one strand shown. The essentials:
as §1

Assay [15] has as its target T9, ELK4 (Homo sapiens, UniProt P28324-2 1-405).
T9 sequence: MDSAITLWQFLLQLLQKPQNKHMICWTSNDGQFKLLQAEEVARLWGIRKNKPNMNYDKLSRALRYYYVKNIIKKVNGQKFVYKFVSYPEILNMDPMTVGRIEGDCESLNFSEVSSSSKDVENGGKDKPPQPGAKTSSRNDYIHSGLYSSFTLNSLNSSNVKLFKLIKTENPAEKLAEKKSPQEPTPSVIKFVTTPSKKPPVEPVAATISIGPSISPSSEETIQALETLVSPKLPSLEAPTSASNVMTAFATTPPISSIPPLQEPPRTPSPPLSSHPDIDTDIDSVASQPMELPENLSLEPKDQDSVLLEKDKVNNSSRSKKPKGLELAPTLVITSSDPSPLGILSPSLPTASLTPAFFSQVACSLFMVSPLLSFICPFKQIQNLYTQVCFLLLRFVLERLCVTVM
Conditions: protein: recombinant; tags: N-terminal GST; dsDNA, one strand shown. The essentials:
as §1

Assay [16] deals with T10, ETV2 (Homo sapiens, UniProt O00321 1-342).
T10 sequence: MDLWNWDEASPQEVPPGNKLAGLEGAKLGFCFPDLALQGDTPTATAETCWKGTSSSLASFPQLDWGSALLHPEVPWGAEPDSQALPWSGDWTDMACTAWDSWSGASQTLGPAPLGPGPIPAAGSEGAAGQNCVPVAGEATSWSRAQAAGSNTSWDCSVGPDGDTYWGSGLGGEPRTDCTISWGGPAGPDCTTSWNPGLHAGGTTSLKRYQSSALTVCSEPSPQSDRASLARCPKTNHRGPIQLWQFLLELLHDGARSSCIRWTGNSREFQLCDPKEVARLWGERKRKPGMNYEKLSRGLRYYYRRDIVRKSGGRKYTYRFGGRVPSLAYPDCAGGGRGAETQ
Conditions: protein: recombinant; tags: N-terminal GST; dsDNA, one strand shown. A digest of the protocol:
as §1

Assay [17] has as its target T11, ELF3 (Homo sapiens, UniProt P78545 1-371).
T11 sequence: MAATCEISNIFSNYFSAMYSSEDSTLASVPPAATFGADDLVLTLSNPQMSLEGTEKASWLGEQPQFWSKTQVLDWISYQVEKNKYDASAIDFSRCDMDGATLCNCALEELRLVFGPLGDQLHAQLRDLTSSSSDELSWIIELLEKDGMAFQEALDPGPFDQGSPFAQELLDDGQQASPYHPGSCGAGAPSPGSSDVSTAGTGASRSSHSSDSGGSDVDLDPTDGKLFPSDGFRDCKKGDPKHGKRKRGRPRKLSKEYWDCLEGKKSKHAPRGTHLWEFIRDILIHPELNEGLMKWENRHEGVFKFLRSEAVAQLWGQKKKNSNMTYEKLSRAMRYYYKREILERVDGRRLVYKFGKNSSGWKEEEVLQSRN
Conditions: protein: recombinant; tags: N-terminal GST; dsDNA, one strand shown. The essentials:
as §1

The target of assay [18] is CRX (Homo sapiens, UniProt O43186 1-299). Conditions: protein: recombinant; tags: N-terminal GST; dsDNA, one strand shown. The essentials:
as §1

Assay [19] has as its target ETV1 (Homo sapiens, UniProt P50549 1-477). Conditions: protein: recombinant; tags: N-terminal GST; dsDNA, one strand shown. The essentials: as §1

Sequence of CRX (O43186 whole entry): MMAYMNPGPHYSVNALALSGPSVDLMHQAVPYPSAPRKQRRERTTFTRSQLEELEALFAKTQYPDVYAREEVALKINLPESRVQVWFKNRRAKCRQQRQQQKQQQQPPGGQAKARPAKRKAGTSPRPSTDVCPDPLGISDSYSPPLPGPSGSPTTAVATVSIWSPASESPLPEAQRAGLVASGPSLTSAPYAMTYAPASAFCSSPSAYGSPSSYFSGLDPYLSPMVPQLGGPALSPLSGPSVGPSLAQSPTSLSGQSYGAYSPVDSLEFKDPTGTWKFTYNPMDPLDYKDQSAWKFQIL
Sequence of ELF4 (Q99607 whole entry): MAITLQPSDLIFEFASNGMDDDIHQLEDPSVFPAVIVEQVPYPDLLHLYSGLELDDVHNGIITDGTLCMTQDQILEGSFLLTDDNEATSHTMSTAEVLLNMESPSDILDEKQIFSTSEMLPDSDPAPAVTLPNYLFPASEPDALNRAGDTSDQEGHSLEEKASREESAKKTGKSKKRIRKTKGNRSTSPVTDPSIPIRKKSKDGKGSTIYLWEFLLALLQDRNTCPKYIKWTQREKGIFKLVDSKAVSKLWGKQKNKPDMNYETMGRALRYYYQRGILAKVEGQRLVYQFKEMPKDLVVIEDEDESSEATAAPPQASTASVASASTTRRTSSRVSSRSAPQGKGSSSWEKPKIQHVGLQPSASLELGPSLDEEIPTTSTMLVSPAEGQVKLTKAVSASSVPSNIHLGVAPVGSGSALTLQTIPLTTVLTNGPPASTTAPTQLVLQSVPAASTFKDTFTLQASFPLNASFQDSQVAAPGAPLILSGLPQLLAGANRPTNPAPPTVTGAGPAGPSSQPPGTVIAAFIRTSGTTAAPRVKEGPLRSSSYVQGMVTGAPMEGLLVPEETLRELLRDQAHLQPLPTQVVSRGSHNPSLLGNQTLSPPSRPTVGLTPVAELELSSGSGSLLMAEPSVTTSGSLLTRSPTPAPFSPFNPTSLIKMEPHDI
Sequence of ETV5 (P41161 whole entry): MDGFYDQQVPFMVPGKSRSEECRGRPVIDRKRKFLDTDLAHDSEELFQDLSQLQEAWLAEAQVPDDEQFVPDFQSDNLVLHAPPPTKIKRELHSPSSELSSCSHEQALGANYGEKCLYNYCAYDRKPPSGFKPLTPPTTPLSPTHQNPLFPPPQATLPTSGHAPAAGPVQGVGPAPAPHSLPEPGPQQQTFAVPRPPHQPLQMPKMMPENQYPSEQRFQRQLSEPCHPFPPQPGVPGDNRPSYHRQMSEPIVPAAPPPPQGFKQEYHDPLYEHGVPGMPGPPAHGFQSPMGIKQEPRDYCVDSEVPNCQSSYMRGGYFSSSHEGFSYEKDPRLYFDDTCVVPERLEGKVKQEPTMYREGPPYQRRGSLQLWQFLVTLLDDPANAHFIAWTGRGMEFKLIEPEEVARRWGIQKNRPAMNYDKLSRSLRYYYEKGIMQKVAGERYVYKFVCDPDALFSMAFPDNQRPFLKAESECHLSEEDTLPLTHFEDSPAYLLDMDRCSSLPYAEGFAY
Sequence of ETV1 (P50549 whole entry): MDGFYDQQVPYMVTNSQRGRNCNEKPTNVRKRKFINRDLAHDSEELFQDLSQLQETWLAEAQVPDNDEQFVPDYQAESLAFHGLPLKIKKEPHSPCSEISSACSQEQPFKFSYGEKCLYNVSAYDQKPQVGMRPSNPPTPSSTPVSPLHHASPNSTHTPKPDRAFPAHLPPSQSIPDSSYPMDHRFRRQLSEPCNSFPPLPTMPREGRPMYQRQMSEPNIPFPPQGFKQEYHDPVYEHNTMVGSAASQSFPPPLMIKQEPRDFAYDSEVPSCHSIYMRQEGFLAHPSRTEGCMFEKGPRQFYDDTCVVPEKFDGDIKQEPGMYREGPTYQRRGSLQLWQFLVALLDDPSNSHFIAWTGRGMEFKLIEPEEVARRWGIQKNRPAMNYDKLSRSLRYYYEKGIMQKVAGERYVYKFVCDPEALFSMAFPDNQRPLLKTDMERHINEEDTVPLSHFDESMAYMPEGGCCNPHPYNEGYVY
Sequence of ELF1 (P32519 whole entry): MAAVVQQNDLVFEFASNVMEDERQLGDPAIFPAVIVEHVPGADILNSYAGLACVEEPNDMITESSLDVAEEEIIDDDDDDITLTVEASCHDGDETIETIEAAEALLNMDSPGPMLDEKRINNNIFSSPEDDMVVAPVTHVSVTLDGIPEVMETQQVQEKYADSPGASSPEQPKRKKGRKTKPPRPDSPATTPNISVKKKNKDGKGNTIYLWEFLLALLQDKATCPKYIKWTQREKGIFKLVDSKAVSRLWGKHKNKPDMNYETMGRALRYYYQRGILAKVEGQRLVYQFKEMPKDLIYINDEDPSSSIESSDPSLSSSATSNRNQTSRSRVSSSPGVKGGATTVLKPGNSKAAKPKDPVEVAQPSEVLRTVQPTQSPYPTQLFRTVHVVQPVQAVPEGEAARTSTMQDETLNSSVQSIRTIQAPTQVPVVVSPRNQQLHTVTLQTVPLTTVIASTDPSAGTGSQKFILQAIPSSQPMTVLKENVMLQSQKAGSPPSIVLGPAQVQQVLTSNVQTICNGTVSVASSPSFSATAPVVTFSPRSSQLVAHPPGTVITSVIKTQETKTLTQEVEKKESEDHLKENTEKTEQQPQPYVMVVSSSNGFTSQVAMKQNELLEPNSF

Turning to ACCTTC, the binding signal in assay [1] is 1.8 fold enrichment (6-mer frequency, TF over GST control); in assay [2], 1.94 fold enrichment (6-mer frequency, TF over GST control); in [3], 1.79 fold enrichment (6-mer frequency, TF over GST control); in [4], 2.03 fold enrichment (6-mer frequency, TF over GST control); in assay [5], 1.92 fold enrichment (6-mer frequency, TF over GST control); in [6], 2.02 fold enrichment (6-mer frequency, TF over GST control). For the same sequence, the binding signal in assay [7] is 1.75 fold enrichment (6-mer frequency, TF over GST control); in assay [8], 1.95 fold enrichment (6-mer frequency, TF over GST control); in [9], 1.8 fold enrichment (6-mer frequency, TF over GST control); in assay [10] it was 1.97 fold enrichment (6-mer frequency, TF over GST control); in assay [11] it was 1.96 fold enrichment (6-mer frequency, TF over GST control); in [12], 2.87 fold enrichment (6-mer frequency, TF over GST control). Moreover, the binding signal in assay [13] is 1.66 fold enrichment (6-mer frequency, TF over GST control); in assay [14], 2.06 fold enrichment (6-mer frequency, TF over GST control); in assay [15] it was 2.06 fold enrichment (6-mer frequency, TF over GST control); in [16], 1.71 fold enrichment (6-mer frequency, TF over GST control); in [17], 1.95 fold enrichment (6-mer frequency, TF over GST control); in [18], 1.88 fold enrichment (6-mer frequency, TF over GST control). Further, the binding signal in [19] was 1.98 fold enrichment (6-mer frequency, TF over GST control).
